Cav32 inh: inhibitors of human Cav3.2 T-type calcium channel; Cav3.2-expressing cells, Fluo-4 calcium fluorescence FDSS; active compounds read low; B-score at 10 µM; actives 4% (n = 100,000); AID 449739;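 active means single-dose well whose peak fluorescence ratio is a statistical outlier from its plate by either plate-standardised score or position-corrected B-score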
Target sequence (O95180 whole entry, looked up): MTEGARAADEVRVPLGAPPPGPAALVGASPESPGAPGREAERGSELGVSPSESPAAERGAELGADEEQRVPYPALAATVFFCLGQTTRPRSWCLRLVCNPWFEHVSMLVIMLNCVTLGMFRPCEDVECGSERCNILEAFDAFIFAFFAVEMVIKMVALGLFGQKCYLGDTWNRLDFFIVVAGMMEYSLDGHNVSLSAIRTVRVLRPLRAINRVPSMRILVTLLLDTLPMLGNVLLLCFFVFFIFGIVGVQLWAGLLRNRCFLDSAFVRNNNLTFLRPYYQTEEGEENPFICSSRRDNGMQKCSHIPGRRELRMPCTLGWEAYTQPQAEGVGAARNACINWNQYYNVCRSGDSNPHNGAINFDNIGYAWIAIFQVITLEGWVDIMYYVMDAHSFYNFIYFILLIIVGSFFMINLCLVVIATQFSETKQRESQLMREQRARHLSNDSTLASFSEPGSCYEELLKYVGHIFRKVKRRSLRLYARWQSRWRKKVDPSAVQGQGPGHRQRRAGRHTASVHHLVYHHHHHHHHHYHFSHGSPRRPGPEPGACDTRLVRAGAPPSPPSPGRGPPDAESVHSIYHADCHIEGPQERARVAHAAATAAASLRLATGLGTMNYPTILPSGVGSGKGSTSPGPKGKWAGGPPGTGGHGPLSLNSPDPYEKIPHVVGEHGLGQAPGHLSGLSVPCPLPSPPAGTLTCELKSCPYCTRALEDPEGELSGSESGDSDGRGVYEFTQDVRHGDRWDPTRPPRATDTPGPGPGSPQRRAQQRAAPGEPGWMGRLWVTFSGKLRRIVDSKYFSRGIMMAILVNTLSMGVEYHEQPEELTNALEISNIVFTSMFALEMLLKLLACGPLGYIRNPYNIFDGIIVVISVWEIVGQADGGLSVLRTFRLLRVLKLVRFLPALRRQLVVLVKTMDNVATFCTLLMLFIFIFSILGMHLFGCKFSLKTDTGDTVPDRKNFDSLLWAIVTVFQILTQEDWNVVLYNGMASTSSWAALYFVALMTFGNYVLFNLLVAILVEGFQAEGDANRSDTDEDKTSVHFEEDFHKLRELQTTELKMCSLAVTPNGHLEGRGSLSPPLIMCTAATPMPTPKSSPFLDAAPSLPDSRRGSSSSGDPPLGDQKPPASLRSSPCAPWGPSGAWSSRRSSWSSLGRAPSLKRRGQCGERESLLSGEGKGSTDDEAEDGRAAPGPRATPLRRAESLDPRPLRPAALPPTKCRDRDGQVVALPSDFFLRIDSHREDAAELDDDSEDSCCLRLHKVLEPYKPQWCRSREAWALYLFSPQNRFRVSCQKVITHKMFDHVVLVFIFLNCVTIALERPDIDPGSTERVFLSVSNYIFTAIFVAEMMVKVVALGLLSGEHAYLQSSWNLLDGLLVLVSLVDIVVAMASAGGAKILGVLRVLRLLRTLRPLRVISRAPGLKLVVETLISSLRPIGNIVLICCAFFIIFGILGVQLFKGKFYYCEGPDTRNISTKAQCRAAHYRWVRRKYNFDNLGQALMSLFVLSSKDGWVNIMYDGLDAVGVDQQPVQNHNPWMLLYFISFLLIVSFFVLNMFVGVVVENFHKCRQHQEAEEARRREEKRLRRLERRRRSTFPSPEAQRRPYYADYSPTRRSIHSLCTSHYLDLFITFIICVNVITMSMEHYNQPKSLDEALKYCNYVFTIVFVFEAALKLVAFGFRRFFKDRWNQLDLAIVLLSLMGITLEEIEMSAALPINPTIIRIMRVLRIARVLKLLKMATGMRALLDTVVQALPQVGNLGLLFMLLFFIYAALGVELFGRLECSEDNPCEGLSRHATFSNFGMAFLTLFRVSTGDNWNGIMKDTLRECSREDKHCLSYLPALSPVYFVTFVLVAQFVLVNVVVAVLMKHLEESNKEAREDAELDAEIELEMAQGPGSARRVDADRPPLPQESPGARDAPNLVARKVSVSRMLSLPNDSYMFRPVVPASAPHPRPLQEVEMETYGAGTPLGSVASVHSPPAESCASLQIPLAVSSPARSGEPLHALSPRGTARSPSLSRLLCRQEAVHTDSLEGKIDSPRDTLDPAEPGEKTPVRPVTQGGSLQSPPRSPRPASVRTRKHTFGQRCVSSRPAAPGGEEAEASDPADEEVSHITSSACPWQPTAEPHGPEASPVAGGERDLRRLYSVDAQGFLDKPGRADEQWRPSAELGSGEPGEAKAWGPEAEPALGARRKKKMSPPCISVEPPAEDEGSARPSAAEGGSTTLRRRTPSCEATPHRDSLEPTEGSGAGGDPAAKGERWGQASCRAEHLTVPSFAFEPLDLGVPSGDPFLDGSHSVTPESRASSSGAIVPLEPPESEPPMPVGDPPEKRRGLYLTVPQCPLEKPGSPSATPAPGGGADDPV
M1 ag: activates the M1 muscarinic receptor. CHO-M1 cells, Fluo-4 calcium fluorescence, agonist mode; active compounds read high. B-score at 10 µM. actives 3% (n = 64,000). AID 626;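 active means fluorescence rise, raw or as B-score row- and column-corrected plate score, outside the 99.7% band of its plate's samples, either direction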
M1 antagonist: antagonists of rat M1 muscarinic receptor | P08482 | CHO-M1 cells, Fluo-4 calcium, ACh EC80 antagonist mode; active compounds read low | B-score at 10 µM | actives 3.4% (n = 64,000) | AID 628;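 active means calcium fluorescence response, raw or row-and-column corrected B-score, differing from the plate sample mean either way at a set confidence level, mostly lower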
PLAP activator: human PLAP activation; purified PLAP enzyme, luminescent substrate read-out; active compounds read high; AID 696; actives 1.2% (n = 96,000); activation fold at 20 µM; P05187; in the data active means activation fold above about 2
HER2 expr 66K: inhibitors of human Her2 kinase expression; P04626; SKBR-3 HER2 protein level, AlphaScreen, 18-24 h; active compounds read low; HER2 level % of control, % at 10 µM; actives 0.69% (n = 65,000);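 active means HER2 level under 5% of the carrier-only control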;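 further: 100% = DMSO carrier and 0% = 500 nM PU-H71 HSP90 inhibitor; lower value means stronger loss of Her2 protein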
M1 antag conf: confirmation of rat M1 muscarinic receptor antagonists; AID 677; calcium response (max-min fluorescence) at 10 µM; actives 43% (n = 1,700); shares compounds with M1 antagonist; CHO-M1 cells, Fluo-4 calcium, ACh EC80 antagonism; active compounds read low;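 active means calcium response below the same-plate mean of wells given acetylcholine alone at its 80%-effect dose, minus 3 SD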;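 further: raw fluorescence intensity difference in arbitrary instrument units and not normalized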
mGluR4 antag: selectivity test for M1 antagonists: human mGluR4 receptor. CHO-mGluR4 calcium flux, Fluo-4 fluorescence, glutamate EC80; active compounds read low. fluorescence response (max-min) at 10 µM. actives 0.9% (n = 1,700). shares compounds with M1 antagonist. AID 678;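 active means fluorescence response below the plate's average for near-maximal glutamate wells, less 3 SD of those wells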;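 further: raw unnormalized fluorescence span taken in the window right after glutamate addition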
An asterisk follows results filed as active; / = no result given. In the library only some 7.9% were active in any assay of this set; here they are far more common.

SMILES	Cav32 inh	M1 ag	M1 antagonist	PLAP activator	HER2 expr 66K	M1 antag conf	mGluR4 antag
CCOC(=O)C(Sc1ncnc2c1sc1nc(N3CCOCC3)c3c(c12)CCCC3)c1ccccc1 (centres undefined)	-1.2	/	/	1.3	/	/	/
CNS(=O)(=O)c1cccc(C(=O)OCC(=O)c2cc(C)n(-c3ccc4c(c3)OCO4)c2C)c1	-0.97	-0.9	-2.3*	1.3	104	483	164*
COc1ccc(S(=O)(=O)N(C)CC(=O)N2CCN(C)CC2)cc1C	-0.53	-1.1	-1.9*	1.1	118	685	226
CCn1c(SCc2nc(-c3ccccc3)no2)nnc1-c1cccs1	-0.79	/	/	0.8	/	/	/
CC(C)(O)C#CC#CCN1CCOCC1	-0.012	-0.88	-1.1*	1.3	81	637	191
CCOC(=O)Cn1c(=N)n(CCOc2cccc(C)c2)c2ccccc21	-0.97	-1.5	-0.8*	0.8	97	603	229
C=C(C)Cn1c(SCC)nc2ccccc2c1=O	-3.8	0.4	-4.1*	1	102	566	200
CC(C)c1cc(C(N)=O)c(NC(=O)c2cccc(COc3ccc(Cl)cc3)c2)s1	/	/	/	0.9	/	/	/
Cc1ncc(S(=O)(=O)c2ccc(Cl)cc2)c(-c2ccccc2)n1	-2.3	/	/	0.8	/	/	/
C=C(C)COc1ccc(-c2[nH]ncc2Oc2cccc(OC)c2)c(O)c1	-0.44	0.51	-0.012	1.5	52	/	/
CCCNc1ncnc2nc[nH]c12	/	-0.39	0.03	1.3	76	/	/
COc1ccc(Nc2nc(N)nc(CN3CCC(Cc4ccccc4)CC3)n2)cc1	-2.9	-1.4	-10*	1.5	88	319*	265
Cc1ccccc1CSc1nc2c(c(=O)[nH]1)CCCC2	/	/	/	0.9	/	/	/
COc1ccc(/C(N)=C/C(=O)C(C)(C)C)cc1	-1.1	-0.57	-3.5*	0.9	115	554	216
CC(C)C(=O)Nc1c2c(nc3ccccc13)N(C)CC2	0.038	1.2	-0.64	1.1	132	/	/
Cn1c(-c2ccc3c(c2)OCO3)cnc1NCc1cccc(Cl)c1	-4.8*	-1.2	-17*	0.8	206	109*	221
CC(C)c1[nH]nc2c1C1(CCN(Cc3ccccc3)CC1)C(C#N)=C(N)O2	0.66	/	/	1.5	80	/	/
O=C(Oc1ccc(-c2nnco2)cc1)N(c1ccccc1)c1ccccc1	-1.9	0.049	-1.6*	1.4	53	502*	269
Cc1ccc(S(=O)(=O)N2CCOCC2)cc1C(=O)OCC(=O)N1c2ccccc2NC(=O)C1(C)C	0.73	/	/	1.3	/	/	/
OC[C@@H](O)[C@@H](O[C@H]1O[C@H](CO)[C@@H](O)[C@H](O)[C@H]1O)[C@H](O)[C@@H](O)CO	0.32	/	/	/	/	/	/
CCCCOC(=O)Nc1cc(Cl)ccc1C	-1.8	/	/	1.1	/	/	/
COc1ccccc1NC(=O)CSc1nnc(CNC(=O)COc2ccc(Cl)cc2)o1	-3.2	-0.027	-2.8*	1.7	88	685	245
O=C(c1cc(-c2ccco2)on1)N1CCN(C(c2ccccc2)c2ccccc2)CC1	-4.9	-1.5	-2.7*	1.2	83	458	170
CCOC(=O)N1CCN(C(=O)c2cn(CC)c3cc(N4CCN(C)CC4)c(F)cc3c2=O)CC1	/	1.1	-1.6	/	98	/	/
COC(=O)c1ccc(NC(=O)c2cccc(Cl)c2)o1	-0.029	/	/	1	/	/	/
SMILES	Cav32 inh	M1 ag	M1 antagonist	PLAP activator	HER2 expr 66K	M1 antag conf	mGluR4 antag
c1cc2c(cc1C1CCCN1)OCCCO2 (centres undefined)	0.078	0.53	-3.7*	0.8	108	513*	239
Cc1noc(C)c1COC(=O)c1ccc(S(=O)(=O)NCc2ccco2)cc1	/	-0.15	-2.6*	1.6	93	371*	194
C/C(CC(=O)Nc1ccccc1[N+](=O)[O-])=N\NC(=O)COc1ccccc1C	0.19	/	/	1.3	/	/	/
O=C(NCc1cccs1)C1CCN(S(=O)(=O)c2cccc3cccnc23)CC1	0.16	-0.94	-0.53	1	105	/	/
O=C(Nc1ccc(S(=O)(=O)N2CCCCCC2)cc1)C1CCCO1 (centres undefined)	1.4	-0.0033	-3.2*	1.2	99	654	218
Cc1ccc(-n2ncc(C#N)c2/N=C/N2CCCCCC2)cc1	-3.1	0.5	-2*	1.4	95	560*	196
Cc1ccc(CNCCC2=CCCCC2)cc1	0.083	/	/	0.8	/	/	/
CCOC(=O)c1sc(C)c2c(=O)n(CCCN3CCOCC3)cnc12	0.94	-0.12	0.021	1.3	125	/	/
CN1CCCCc2c1nc1c(c2N)CCCC1	0.6	-0.72	-2.5*	0.9	121	509	264
CCOC(=O)CNC(=O)CSc1nc(NCc2ccccc2)nc(N(C)C)n1	-0.62	0.48	-1.8*	0.8	/	683	254
Cc1occc1C(=O)NC1CCCc2ccccc21 (centres undefined)	0.32	-0.077	-0.22	0.9	70	/	/
COc1ccc(OC)c(NC(=O)CSc2nnc(CNC(=O)COc3ccc(Cl)cc3)o2)c1	-3	-1.6	1.1	1.1	83	/	/
COc1cc(NC(=O)CN(c2ccc(C)cc2)S(=O)(=O)c2c(C)n[nH]c2C)cc(OC)c1	-1	-0.41	0.64	1.6	84	/	/
Cc1ccc(SCCCCN2C(=O)NC(C)(C)C2=O)cc1	0.63	0.76	-2.1*	0.9	102	480	194
O=C(Nc1ccc(Cl)cc1)N1CCN(c2ccccc2)CC1	-2.4	/	/	/	/	/	/
CC1Cc2ccccc2N1CC(=O)NC(=O)NCc1ccco1 (centres undefined)	0.14	0.0081	-4.1*	1.2	106	670	244
Cc1c(CN2CCN(c3cccc(C(F)(F)F)c3)CC2)c(=O)n(-c2ccccc2)n1C	1.2	-2.1	-4.4*	1.5	92	458*	228
NCCCCCc1nnc(SCc2cccc(Cl)c2)o1	-0.86	-0.35	-5.2*	0.8	114	415*	282
COc1cccc(OCCCCN2CCCCC2)c1	1.4	0.11	-1.2*	0.9	106	280*	203
